# Columns and labels:
# Experiment in all cases: DAPPL (digital affinity profiling via proximity ligation, sequencing); 10 mM Tris-HCl pH 7.5, 50 mM NaCl, 1 mM DTT, 4% glycerol, room temperature, 30 min; GST-TFs on glutathione beads, 16-mer random dsDNA library, 0.1% formaldehyde crosslink after washing; high values mean tight binding
# Conditions in all cases: protein: recombinant; tags: N-terminal GST; dsDNA, one strand shown
# ELK1 = target: T1, ELK1 (Homo sapiens, UniProt P19419 1-428)
# T1 sequence: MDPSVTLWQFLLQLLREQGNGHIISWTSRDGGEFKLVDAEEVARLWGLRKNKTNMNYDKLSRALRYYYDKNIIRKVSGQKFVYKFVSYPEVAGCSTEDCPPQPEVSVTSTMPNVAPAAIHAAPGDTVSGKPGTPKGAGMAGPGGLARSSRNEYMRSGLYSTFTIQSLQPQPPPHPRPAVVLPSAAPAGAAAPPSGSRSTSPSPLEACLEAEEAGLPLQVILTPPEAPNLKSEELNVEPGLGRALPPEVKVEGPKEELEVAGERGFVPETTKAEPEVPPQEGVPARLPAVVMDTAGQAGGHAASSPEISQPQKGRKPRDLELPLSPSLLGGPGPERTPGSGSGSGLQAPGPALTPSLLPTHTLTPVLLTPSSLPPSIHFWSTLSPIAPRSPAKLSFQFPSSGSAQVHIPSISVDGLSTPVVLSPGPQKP
# Method in brief: (§1)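 Yeast served to express human transcription factors as GST fusions, which were then captured on glutathione beads and labelled with DNA barcodes. Pooled with a tag-only sample, they were incubated with 200 nmole of a 16-mer random double-stranded DNA library for 30 min at room temperature in Tris/NaCl/DTT/glycerol buffer, washed, crosslinked with 0.1% formaldehyde, ligated by proximity, amplified by PCR and sequenced. Dividing each hexamer's read frequency for a factor by its frequency for the tag-only sample gives the binding signal.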
# ERG = target: T2, ERG (Homo sapiens, UniProt P11308 1-479)
# T2 sequence: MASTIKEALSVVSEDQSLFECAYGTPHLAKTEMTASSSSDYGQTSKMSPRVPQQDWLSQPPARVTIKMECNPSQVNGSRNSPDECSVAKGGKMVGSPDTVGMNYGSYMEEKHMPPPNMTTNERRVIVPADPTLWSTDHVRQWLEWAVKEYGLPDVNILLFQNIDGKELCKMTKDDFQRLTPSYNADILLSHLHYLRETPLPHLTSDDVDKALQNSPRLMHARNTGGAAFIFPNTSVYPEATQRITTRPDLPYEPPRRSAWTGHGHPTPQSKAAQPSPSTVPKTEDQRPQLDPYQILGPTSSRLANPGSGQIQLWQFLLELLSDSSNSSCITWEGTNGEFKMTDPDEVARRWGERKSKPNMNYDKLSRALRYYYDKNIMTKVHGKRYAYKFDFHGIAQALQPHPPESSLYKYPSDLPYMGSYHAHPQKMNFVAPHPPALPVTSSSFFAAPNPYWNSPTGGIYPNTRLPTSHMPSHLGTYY
# Method in brief: as §1
# ELF1 = ELF1 (Homo sapiens, UniProt P32519 1-619)
# Sequence of ELF1 (P32519 whole entry): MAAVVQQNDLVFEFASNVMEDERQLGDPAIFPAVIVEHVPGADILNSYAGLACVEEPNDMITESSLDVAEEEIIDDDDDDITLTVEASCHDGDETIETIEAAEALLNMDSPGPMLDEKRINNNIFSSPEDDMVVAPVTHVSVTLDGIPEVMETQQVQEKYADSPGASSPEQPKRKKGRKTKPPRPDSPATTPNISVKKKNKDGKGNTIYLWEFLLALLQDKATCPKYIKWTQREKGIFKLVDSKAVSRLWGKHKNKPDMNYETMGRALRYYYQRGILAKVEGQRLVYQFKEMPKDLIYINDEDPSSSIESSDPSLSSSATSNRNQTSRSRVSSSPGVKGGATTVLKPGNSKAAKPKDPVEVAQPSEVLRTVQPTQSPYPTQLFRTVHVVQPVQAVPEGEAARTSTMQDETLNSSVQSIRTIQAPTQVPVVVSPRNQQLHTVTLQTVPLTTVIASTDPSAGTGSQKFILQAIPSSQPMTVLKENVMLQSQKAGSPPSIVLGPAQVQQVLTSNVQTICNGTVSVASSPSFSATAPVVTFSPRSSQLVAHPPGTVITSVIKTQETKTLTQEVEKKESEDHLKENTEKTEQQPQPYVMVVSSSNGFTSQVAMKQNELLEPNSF
# Method in brief: as §1
# EHF = target: T3, EHF (Homo sapiens, UniProt Q9NZC4 1-300)
# T3 sequence: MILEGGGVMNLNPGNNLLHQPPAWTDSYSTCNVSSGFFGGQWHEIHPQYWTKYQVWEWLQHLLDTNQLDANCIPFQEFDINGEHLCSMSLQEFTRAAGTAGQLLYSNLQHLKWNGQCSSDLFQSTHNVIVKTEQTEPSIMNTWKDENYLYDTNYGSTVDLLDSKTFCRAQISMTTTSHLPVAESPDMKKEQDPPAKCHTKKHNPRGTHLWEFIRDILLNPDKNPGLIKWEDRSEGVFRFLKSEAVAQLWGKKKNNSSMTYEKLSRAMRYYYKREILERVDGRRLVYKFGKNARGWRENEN
# Method in brief: as §1
# SPIB = SPIB (Homo sapiens, UniProt Q01892 1-262)
# Sequence of SPIB (Q01892 whole entry): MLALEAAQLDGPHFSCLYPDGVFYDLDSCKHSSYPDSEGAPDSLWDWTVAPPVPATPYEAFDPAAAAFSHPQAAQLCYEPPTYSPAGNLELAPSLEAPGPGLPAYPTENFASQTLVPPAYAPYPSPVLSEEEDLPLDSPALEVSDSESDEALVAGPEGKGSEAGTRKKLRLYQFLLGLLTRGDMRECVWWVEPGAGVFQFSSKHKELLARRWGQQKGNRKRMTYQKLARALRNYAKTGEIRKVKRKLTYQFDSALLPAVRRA
# Method in brief: as §1
# SPIC = target: T4, SPIC (Homo sapiens, UniProt Q8N5J4 1-248)
# T4 sequence: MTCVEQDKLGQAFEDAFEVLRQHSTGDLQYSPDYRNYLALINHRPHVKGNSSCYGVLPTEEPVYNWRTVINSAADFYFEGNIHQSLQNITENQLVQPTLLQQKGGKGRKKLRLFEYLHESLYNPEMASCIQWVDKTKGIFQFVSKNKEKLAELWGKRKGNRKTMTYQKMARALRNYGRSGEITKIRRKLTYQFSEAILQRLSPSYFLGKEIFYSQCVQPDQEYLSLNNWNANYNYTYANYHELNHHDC
# Method in brief: as §1
# ELK4 = target: T5, ELK4 (Homo sapiens, UniProt P28324-2 1-405)
# T5 sequence: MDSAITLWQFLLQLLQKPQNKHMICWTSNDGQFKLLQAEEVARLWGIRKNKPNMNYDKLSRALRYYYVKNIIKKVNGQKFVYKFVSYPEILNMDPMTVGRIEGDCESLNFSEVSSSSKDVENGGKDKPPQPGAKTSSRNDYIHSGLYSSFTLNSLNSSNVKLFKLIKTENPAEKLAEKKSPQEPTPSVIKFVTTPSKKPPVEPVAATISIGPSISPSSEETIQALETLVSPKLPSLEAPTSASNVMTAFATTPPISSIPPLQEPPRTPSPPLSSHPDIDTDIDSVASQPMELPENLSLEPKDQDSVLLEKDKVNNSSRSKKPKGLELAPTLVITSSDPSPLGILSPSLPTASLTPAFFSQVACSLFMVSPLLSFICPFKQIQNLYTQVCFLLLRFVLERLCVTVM
# Method in brief: as §1
# ETV2 = target: T6, ETV2 (Homo sapiens, UniProt O00321 1-342)
# T6 sequence: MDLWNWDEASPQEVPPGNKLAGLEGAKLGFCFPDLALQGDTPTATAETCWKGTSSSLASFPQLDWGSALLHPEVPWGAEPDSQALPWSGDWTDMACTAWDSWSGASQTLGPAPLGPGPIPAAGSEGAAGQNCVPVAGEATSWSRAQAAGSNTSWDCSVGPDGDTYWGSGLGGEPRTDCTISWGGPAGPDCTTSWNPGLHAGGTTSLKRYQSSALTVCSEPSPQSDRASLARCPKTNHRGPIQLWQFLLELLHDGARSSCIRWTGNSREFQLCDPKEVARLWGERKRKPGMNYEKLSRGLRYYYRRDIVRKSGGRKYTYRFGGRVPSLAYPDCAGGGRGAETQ
# Method in brief: as §1
# ELF3 = target: T7, ELF3 (Homo sapiens, UniProt P78545 1-371)
# T7 sequence: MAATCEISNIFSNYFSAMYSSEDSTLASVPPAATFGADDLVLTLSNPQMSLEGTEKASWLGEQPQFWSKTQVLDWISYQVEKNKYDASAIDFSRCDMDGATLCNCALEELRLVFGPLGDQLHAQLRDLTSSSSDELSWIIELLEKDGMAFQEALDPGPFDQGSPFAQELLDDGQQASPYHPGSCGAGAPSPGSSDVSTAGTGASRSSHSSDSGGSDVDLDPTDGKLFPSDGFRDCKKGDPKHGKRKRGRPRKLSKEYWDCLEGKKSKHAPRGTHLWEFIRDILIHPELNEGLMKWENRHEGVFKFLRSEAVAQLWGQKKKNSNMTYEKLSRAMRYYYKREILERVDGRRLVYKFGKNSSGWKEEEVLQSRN
# Method in brief: as §1
# ETV1 = ETV1 (Homo sapiens, UniProt P50549 1-477)
# Sequence of ETV1 (P50549 whole entry): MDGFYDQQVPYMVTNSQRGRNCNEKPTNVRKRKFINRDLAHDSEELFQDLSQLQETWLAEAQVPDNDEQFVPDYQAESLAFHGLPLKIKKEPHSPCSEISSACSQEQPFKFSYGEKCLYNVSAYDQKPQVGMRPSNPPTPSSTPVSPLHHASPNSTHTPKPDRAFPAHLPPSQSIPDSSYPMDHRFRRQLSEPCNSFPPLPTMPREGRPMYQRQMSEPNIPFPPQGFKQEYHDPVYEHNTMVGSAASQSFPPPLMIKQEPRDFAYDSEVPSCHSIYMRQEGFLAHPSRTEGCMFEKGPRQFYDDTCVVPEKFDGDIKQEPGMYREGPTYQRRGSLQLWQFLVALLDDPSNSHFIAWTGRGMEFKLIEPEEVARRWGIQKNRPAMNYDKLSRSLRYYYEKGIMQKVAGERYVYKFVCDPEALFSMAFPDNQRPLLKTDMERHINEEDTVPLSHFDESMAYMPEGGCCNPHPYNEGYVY
# Method in brief: as §1
# ERF = target: T8, ERF (Homo sapiens, UniProt P50548 1-548)
# T8 sequence: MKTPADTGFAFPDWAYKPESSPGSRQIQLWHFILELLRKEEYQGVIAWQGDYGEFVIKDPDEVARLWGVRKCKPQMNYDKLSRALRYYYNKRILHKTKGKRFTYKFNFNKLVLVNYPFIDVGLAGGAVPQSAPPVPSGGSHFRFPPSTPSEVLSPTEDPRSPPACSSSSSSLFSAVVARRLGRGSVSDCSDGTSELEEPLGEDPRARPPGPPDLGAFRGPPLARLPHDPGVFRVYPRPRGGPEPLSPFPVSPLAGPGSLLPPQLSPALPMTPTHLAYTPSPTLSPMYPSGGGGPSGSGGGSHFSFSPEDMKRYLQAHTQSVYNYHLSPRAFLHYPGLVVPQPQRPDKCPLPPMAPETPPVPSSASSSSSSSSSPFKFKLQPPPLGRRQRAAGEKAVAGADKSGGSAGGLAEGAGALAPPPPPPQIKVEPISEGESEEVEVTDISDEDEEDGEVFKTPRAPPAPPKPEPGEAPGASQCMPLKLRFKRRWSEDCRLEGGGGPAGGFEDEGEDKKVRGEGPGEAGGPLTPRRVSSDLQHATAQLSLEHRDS
# Method in brief: as §1
# ETV3L = target: T9, ETV3L (Homo sapiens, UniProt Q6ZN32 1-361)
# T9 sequence: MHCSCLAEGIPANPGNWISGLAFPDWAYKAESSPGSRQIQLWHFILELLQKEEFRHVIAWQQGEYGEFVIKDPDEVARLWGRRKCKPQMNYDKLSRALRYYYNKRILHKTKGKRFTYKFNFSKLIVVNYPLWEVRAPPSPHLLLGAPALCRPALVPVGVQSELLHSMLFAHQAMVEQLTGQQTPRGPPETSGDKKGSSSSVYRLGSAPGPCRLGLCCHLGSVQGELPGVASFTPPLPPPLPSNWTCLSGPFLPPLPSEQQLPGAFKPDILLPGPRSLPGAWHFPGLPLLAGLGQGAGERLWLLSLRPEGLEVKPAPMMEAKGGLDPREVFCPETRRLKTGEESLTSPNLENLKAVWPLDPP
# Method in brief: as §1
# ETS2 = target: T10, ETS2 (Homo sapiens, UniProt P15036 1-469)
# T10 sequence: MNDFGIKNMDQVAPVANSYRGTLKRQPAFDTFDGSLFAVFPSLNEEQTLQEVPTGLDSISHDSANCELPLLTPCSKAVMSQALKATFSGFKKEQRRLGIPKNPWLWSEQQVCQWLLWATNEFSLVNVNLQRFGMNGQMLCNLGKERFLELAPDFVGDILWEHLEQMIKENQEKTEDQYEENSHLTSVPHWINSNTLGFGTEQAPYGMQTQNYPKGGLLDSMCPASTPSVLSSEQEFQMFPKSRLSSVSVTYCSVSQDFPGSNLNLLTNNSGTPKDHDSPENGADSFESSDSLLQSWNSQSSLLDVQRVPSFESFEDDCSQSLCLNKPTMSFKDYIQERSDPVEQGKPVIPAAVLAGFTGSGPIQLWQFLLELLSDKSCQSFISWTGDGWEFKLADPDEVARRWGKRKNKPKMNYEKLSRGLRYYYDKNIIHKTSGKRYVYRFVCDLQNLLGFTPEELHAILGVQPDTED
# Method in brief: as §1
# ETV7 = target: T11, ETV7 (Homo sapiens, UniProt Q9Y603 1-341)
# T11 sequence: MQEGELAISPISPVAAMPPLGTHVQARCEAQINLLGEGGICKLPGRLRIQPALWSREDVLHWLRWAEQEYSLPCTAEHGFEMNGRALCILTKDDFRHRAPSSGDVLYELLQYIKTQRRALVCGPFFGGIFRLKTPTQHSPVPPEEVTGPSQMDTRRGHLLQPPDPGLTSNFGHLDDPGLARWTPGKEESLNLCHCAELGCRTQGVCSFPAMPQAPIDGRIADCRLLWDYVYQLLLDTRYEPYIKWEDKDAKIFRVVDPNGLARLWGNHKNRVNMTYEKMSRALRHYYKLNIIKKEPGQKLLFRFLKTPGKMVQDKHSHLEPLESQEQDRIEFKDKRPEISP
# Method in brief: as §1
# ETV3 = target: T12, ETV3 (Homo sapiens, UniProt P41162-2 1-143)
# T12 sequence: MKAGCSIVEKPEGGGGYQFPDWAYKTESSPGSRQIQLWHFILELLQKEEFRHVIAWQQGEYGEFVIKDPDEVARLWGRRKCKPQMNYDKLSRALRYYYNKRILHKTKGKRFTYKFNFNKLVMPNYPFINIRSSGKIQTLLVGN
# Method in brief: as §1
# ETV6 = ETV6 (Homo sapiens, UniProt P41212 1-452)
# Sequence of ETV6 (P41212 whole entry): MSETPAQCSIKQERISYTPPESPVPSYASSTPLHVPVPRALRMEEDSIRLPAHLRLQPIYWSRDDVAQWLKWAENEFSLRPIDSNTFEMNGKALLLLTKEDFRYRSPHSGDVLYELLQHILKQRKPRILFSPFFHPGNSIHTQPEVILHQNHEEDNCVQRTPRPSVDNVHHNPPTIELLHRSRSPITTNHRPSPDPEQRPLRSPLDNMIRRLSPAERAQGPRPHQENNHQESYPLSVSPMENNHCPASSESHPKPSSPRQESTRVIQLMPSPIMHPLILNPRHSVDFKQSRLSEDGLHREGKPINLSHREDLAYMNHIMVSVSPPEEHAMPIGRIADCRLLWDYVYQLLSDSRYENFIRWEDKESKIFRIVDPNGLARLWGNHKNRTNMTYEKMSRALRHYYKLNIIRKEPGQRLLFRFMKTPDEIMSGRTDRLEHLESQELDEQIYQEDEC
# Method in brief: as §1
sequence,measurement,setting,value
GGCTAT,binding signal,ELK1,"1.06 fold enrichment (6-mer frequency, TF over GST control)"
same,binding signal,ERG,"1.07 fold enrichment (6-mer frequency, TF over GST control)"
same,binding signal,ELF1,"1.02 fold enrichment (6-mer frequency, TF over GST control)"
same,binding signal,EHF,"1.12 fold enrichment (6-mer frequency, TF over GST control)"
same,binding signal,SPIB,"1.02 fold enrichment (6-mer frequency, TF over GST control)"
same,binding signal,SPIC,"1.03 fold enrichment (6-mer frequency, TF over GST control)"
same,binding signal,ELK4,"1.15 fold enrichment (6-mer frequency, TF over GST control)"
same,binding signal,ETV2,"1.06 fold enrichment (6-mer frequency, TF over GST control)"
same,binding signal,ELF3,"1.01 fold enrichment (6-mer frequency, TF over GST control)"
same,binding signal,ETV1,"1.07 fold enrichment (6-mer frequency, TF over GST control)"
same,binding signal,ERF,"1.06 fold enrichment (6-mer frequency, TF over GST control)"
same,binding signal,ETV3L,"1.07 fold enrichment (6-mer frequency, TF over GST control)"
same,binding signal,ETS2,"1.02 fold enrichment (6-mer frequency, TF over GST control)"
same,binding signal,ETV7,"1.12 fold enrichment (6-mer frequency, TF over GST control)"
same,binding signal,ETV3,"1.06 fold enrichment (6-mer frequency, TF over GST control)"
same,binding signal,ETV6,"1.03 fold enrichment (6-mer frequency, TF over GST control)"
